Bioassay records (PubChem)
The list is not random: actives were taken first. Their share in the collection is about 2.4%.
TLR9-MyD88 inh – TLR9-MyD88 interaction inhibition. AID 504734. CHO BLA complementation TLR9-MyD88, CCF4 FRET ratio. inhibition, % at 4.98 µM. 340,000 tested, 0.21% active;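 active means inhibition above the mean over all tested compounds plus 3 SD, cut at about 21% in these data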
HSF1 activator – increases HSF-1 driven luciferase reporter signal. NIH3T3-HGL HSF-1 luciferase reporter, MG132, 8 h; 100% = twice DMSO control signal. activation, % at 9 µM. 300,000 tested, 1.7% active;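 active means mean replicate activation of at least 50% with a set share of replicates each reaching 50%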
HSF1 inhib – HSF1 inhibition. NIH3T3-HGL HSE-luciferase, MG132-induced, luminescence 8 h; hits give low values. activity change, negative = inhibition, % at 7.5 µM (by protocol). 300,000 tested, 0.77% active;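 active means more than half of replicate wells show activity change below -50%, luminescence cut by over half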;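 further: luciferase reports HSF-1 transcriptional activity via heat shock element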
NOD2 RIPK2 PPI – blocks binding of human NOD2 to RIPK2; inhibition, % at 4.98 µM; O43353; 360,000 tested, 0.38% active; AID 624267; CHO BLA complementation NOD2-RIPK2, CCF4 ratio; in the data active means inhibition above about 21%
Target sequence (O43353 whole entry, looked up): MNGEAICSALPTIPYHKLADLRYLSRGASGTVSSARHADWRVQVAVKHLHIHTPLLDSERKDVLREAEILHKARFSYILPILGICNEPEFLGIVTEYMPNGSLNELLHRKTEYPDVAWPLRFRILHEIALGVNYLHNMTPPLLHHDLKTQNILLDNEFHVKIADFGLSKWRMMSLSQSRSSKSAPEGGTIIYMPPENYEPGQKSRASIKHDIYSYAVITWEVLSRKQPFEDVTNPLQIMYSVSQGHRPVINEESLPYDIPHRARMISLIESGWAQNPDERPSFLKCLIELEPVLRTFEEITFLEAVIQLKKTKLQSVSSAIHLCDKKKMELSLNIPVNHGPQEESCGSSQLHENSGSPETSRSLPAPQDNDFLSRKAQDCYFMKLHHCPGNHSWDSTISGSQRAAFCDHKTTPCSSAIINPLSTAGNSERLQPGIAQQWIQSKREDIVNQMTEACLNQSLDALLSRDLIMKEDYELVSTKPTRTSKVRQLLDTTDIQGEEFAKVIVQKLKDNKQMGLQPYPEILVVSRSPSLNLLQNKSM
TLR4-MyD88 BLA – inhibitors of human TLR4-MyD88 binding. O00206+Q99836. HeLa CL3-4 TLR4/MyD88 BLA complementation, FRET ratio. inhibition, % at 8.4 µM. 200,000 tested, 0.18% active; in the data active means inhibition above about 25%
Of the large screens only hits and unclear results are named; the others gave an inactive call.

CC(Cc1ccccc1)C(=O)Nc1ccccc1 (stereo not drawn)	HSF1 inhib -65
COc1ccc(C(C(=O)NC2CCCC2)n2c(C3CCN(C(C)=O)CC3)nc3ccccc32)cc1 (stereo not drawn)	none (no result: TLR9-MyD88 inh, HSF1 activator, HSF1 inhib, TLR4-MyD88 BLA)
COc1ccc2c(CC(=O)NCc3cccs3)coc2c1	none
CCOc1ccc(Nc2nc3ccccc3n2C)cc1	HSF1 activator 72 (no result: TLR4-MyD88 BLA)
Cc1cc(Nc2cccc(Cl)c2)nc(-c2ccccc2O)n1	HSF1 inhib -70.5 (no result: TLR4-MyD88 BLA)
O=C(NNC(=O)C1C2C=CC(C2)C1C(=O)O)c1ccccc1O (stereo not drawn)	none (no result: TLR4-MyD88 BLA)
c1ccc(CSc2nnc(-c3cccs3)n2Cc2ccco2)cc1	none
Cc1cc(C)c2c(N)c(C(=O)Nc3cccc(C)c3C)sc2n1	HSF1 activator 52 (no result: TLR4-MyD88 BLA)
c1ccc(-c2ccc(-n3ccnc3)cc2)cc1	HSF1 activator 72
Cc1ccc(C(O)c2ncc(-c3ccccc3C)[nH]2)cc1F (stereo not drawn)	none (no result: TLR9-MyD88 inh, HSF1 activator, HSF1 inhib, TLR4-MyD88 BLA)
CC(C)Nc1nc(Cl)nc(N(C#N)CN2C(=O)c3ccccc3S2(=O)=O)n1	HSF1 activator 118 (no result: TLR4-MyD88 BLA)
Cc1cc(N2C(=O)C=CC2=O)c([N+](=O)[O-])cc1C	NOD2 RIPK2 PPI 21.9
Cc1ccc(-c2[nH]ncc2/C=N/n2c(C)nc3ccccc3c2=O)cc1	HSF1 inhib -52 (no result: TLR4-MyD88 BLA)
COC(=O)c1cc(C)c(C)cc1NC1OC(CO)C(O)C1O (stereo not drawn)	none (no result: HSF1 activator, HSF1 inhib, TLR4-MyD88 BLA)
CC1(C)OC(=O)C2=C(C[C@@H](CCc3ccccc3)O[C@H]2CCc2cccc(Cl)c2)O1	none (no result: TLR9-MyD88 inh, HSF1 activator, HSF1 inhib, TLR4-MyD88 BLA)
O=C(Nc1ncccc1O)c1ccc(Oc2ccccc2)cc1	HSF1 activator 88 (no result: TLR4-MyD88 BLA)
O=C(NCCC1=CCCCC1)c1ccc([N+](=O)[O-])cc1	HSF1 activator 53.2
Cc1ccc(NC(=O)c2ccc([N+](=O)[O-])cc2Cl)nc1	HSF1 activator 52
COc1cc(NC(=O)C2CCN(S(=O)(=O)c3ccc(Cl)cc3)CC2)ccc1-n1cnnn1	none
CS(=O)(=O)c1nc(-c2cccs2)cc(C(F)(F)F)n1	HSF1 inhib -90 (no result: TLR9-MyD88 inh, NOD2 RIPK2 PPI)
C[C@@H]1C[C@H]2[C@@H]3CCC4=CC(=O)C=C[C@]4(C)[C@@]3(F)[C@@H](O)C[C@]2(C)[C@@]1(O)C(=O)CO	HSF1 inhib -53 (no result: TLR4-MyD88 BLA)
Nc1ccc(O)c(-c2nc3ccccc3s2)c1	none
COc1ccccc1N1CCN(C(=O)c2ccc3c(=O)n(Cc4ccco4)c(=S)[nH]c3c2)CC1	HSF1 activator 88
Cc1ccc(OCc2cc(C(=O)NC3CCOC3)no2)cc1C (stereo not drawn)	none (no result: TLR4-MyD88 BLA)
COc1ccc(C2N(C(=O)CN3CCCC3)CCCN2S(=O)(=O)c2ccccc2)cc1 (stereo not drawn)	HSF1 activator 105 (no result: TLR4-MyD88 BLA)
O=C1NC(c2ccc(Cl)cc2)Nc2ccccc21 (stereo not drawn)	HSF1 activator 70
COc1ccc(CC(=O)Nc2cc(C)on2)cc1	HSF1 inhib -91
CCOc1ccc(S(=O)(=O)NCCC(=O)OC(C)C(=O)N2CCc3ccccc32)cc1 (stereo not drawn)	HSF1 activator 56.1
Nc1ccc(N=Nc2ccccc2)c2cccnc12	HSF1 activator 82.0 (no result: TLR4-MyD88 BLA)
CC(C)CNC(=O)c1ccc(-c2ccc(F)c(F)c2)c2ccoc12	none (no result: TLR9-MyD88 inh, HSF1 activator, HSF1 inhib, TLR4-MyD88 BLA)
CCC(NC(=S)NCc1ccccc1)C(=O)O (stereo not drawn)	HSF1 inhib -60
COc1ccc(C(C#N)=C2C=CC(=NO)C(C)=C2Cl)cc1	none (no result: HSF1 activator, HSF1 inhib, TLR4-MyD88 BLA)
COc1cccc(-c2c(C(=O)O)cc(O)c3ccc(OC)cc23)c1	none (no result: HSF1 activator, HSF1 inhib, TLR4-MyD88 BLA)
COc1ccc(OC)c(-c2cc(C(=O)N/N=C/c3cc(OC)c(OC)cc3OC)c3ccccc3n2)c1	HSF1 inhib -69 (no result: TLR4-MyD88 BLA)
C[C@@H]1CN([C@@H](C)CO)C(=O)CCCn2nncc2CO[C@@H]1CN(C)S(=O)(=O)c1ccc2ccccc2c1	none (no result: HSF1 activator, HSF1 inhib, TLR4-MyD88 BLA)
CCOc1ccc(/C=N/NC(=S)NC2CC3C=CC2C3)cc1 (stereo not drawn)	HSF1 activator 53 (no result: TLR9-MyD88 inh, TLR4-MyD88 BLA)
O=C(O)c1ccc(COc2ccc(CO)cc2Cl)cc1	none
CCN(CC)CCNc1nc2ccccc2n1C	HSF1 activator 57
C=CCc1ccc(OCC(O)COCC)c(OC)c1 (stereo not drawn)	none
CC(C)(C)OC(=O)N1Cc2ccccc2C[C@H]1C(=O)NCC(=O)Nc1ccc2c(c1)OCCO2	HSF1 inhib -64 (no result: TLR4-MyD88 BLA)
COc1ccccc1OCC(=O)Nc1ccc(S(=O)(=O)N2CCCC2)cc1	HSF1 inhib -62.0 (no result: TLR4-MyD88 BLA)
CCCCCCCCCC(=O)N[C@@H]1c2cc(OC)c(OC)cc2C[C@H]1O	none (no result: HSF1 activator, HSF1 inhib, TLR4-MyD88 BLA)
COc1ccc2c(-c3ccc(S(N)(=O)=O)cc3)c(-c3ccc(S(C)(=O)=O)cc3)sc2c1	none (no result: HSF1 activator, HSF1 inhib, TLR4-MyD88 BLA)
Cc1ccc(C(=O)Nc2nc3ccccc3[nH]2)cc1	none (no result: TLR4-MyD88 BLA)
CCOc1ccc(C(=O)N2CCc3ccccc32)cc1	none (no result: TLR4-MyD88 BLA)
O=C1/C(=C/c2cccs2)Cc2ccccc21	none
CCOC(=O)C(=Cc1ccc(-n2ccnc2)cc1)C(=O)OCC	HSF1 activator 128.0
Clc1ccc(Cn2ncc3c(N4CCCCC4)ncnc32)cc1	none
Cc1[nH]c2ccccc2c1C(C[N+](=O)[O-])c1ccco1 (stereo not drawn)	none
CCN1C(=O)/C(=C/N2CC(C)CC(C)C2)SC1=S (stereo not drawn)	none
COC(=O)c1cn(C(=O)/C=C/c2ccc(OC)c(OC)c2)c2ccccc12	HSF1 activator 60.5
O=C1OCCC1=COCCCCCOC=C1CCOC1=O	none (no result: HSF1 activator, HSF1 inhib, TLR4-MyD88 BLA)
COC(=O)Cc1c(C)c2ccc(OC(=O)c3ccccc3)cc2oc1=O	HSF1 activator 61
Cc1nc2ccccc2c2nc3ccccc3n12	none
O=C(Nc1cccc(O)c1)c1cc(-c2ccccc2Cl)on1	HSF1 inhib -58 (no result: TLR4-MyD88 BLA)
COc1ccc(Nc2ncnc3c2oc2ccccc23)cc1	HSF1 activator 56
COc1cccc(N=Nc2ccc(O)c3ncccc23)c1	HSF1 activator 90.2 (no result: TLR4-MyD88 BLA)
COc1ccc(N=Nc2ccc(O)c3ncccc23)cc1	none (no result: TLR4-MyD88 BLA)
O=C(NCCN1CCCCC1)Nc1ccccc1Cl	HSF1 inhib -83 (no result: TLR4-MyD88 BLA)
O=C(Nc1ccc(Br)cc1)Nc1ccccc1Cl	HSF1 activator 58.3 (no result: TLR4-MyD88 BLA)
COc1ccc(N2C(=O)CSC23C(=O)N(CC(=O)NC2CCCC2)c2ccccc23)cc1 (stereo not drawn)	none (no result: TLR4-MyD88 BLA)
Cc1cn2c(nc(=O)c3cccnc32)s1	HSF1 inhib -75.4
N#CCc1c(C#N)c(N)nc(N2CCN(C=O)CC2)c1C#N	none
Cc1ccccc1OCCNC(=O)c1ccc2ccccc2n1	HSF1 activator 86
Cc1cccc(NC(=O)CNC(=O)COC(=O)C2CC2C)c1C (stereo not drawn)	none (no result: HSF1 activator, HSF1 inhib, TLR4-MyD88 BLA)
C[C@@H]1C[C@H]2[C@@H]3C[C@H](F)C4=CC(=O)C(Cl)=C[C@]4(C)[C@@]3(F)[C@@H](O)C[C@]2(C)[C@@]1(O)C(=O)CO	HSF1 inhib -50 (no result: TLR9-MyD88 inh, NOD2 RIPK2 PPI, TLR4-MyD88 BLA)
Cc1cccc(NS(=O)(=O)c2cccc(C(=O)NCC(c3ccc(F)cc3)N3CCOCC3)c2)c1 (stereo not drawn)	none (no result: HSF1 activator, HSF1 inhib, TLR4-MyD88 BLA)
CCCCNC(=O)c1ccc(CS(=O)(=O)c2ccc(OC)cc2)o1	none
